Experimental data reported in PubChem BioAssay (NCI).
Compounds without any hit were thinned out: in the full panel of roughly 83,000, 20% have a hit.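 Note: values are percent growth. 100 is the growth of untreated cells, values between 100 and 0 indicate rising inhibition; between -100 and 0 indicates cell death.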 Values without a mark were called inactive. The source made the active and inactive calls.

test system: EKVX NSCLC; assay: NCI-60 one-dose screen, 48 h (100 = growth as untreated, 0 = no growth, -100 = all killed); details: 10 µM
Experimental: Growth inhibition of the EKVX human Non-Small Cell Lung tumor cell line is measured as a screen for anti-cancer activity. Cells are grown in 96 well plates and exposed to the test compound for 48 hours. Compounds are tested at a single concentration, which is 10^-5 M for most compounds. The reported endpoint is percent growth (GI% or GIPRCNT), where numbers from 0 - 100% represent growth inhibition, and numbers from -100% - 0 represent cell death. For example, a value of 40 represents 60% growth inhibition. A value of 0 means no net growth occurred over the course of the experiment. A value of -40 indicates 40% of cells at the beginning of the experiment died by the end of the experiment. A value of -100 means all cells are dead at the end of the experiment.
NCI-60 Human Tumor Cell Lines Screen was performed using the standard one-dose NCI protocol, which is described in more detail at https://dtp.cancer.gov/discovery_development/nci-60/default.htm.
Compounds with GIPRCNT values below 10 were considered active. Activity score was based on GIPRCNT using the following formula: […]
Score is 0 for GIPRCNT values of 100 or above, 50 for GIPRCNT values of 0, and 100 for GIPRCNT values of -100.

SMILES	growth
CN(C)c1ccc(/C=C/c2nc3ccccc3c(=O)n2CC(=O)Nc2ccc(Cl)cc2)cc1	80%
COc1nccnc1NS(=O)(=O)c1ccc(NC2=C(Cl)C(=O)c3nc(C)ccc3C2=O)cc1	88.2%
O=C1CCC(N2Cc3c(C#CCCCNC(=O)c4ccc(NC(=O)[C@@H]5NC6(CCCCC6)[C@@]6(C(=O)Nc7cc(Cl)ccc76)[C@H]5c5cccc(Cl)c5F)cc4)cccc3C2=O)C(=O)N1 (stereo not given in full)	51.6%
COc1cc2c(cc1OC)/C(=C\c1sc(Nc3ccc(O)cc3)nc1O)C(C(=O)O)=N2	59.9%
COc1ccc2c3nc4cc(C)c(C)cc4nc3n(CCN(C)C)c2c1	12.6%
CN1C(=O)/C(=C/c2nccs2)SC1=S	80.7%
O=C1c2ccccc2C(=O)c2c1c(C(=O)c1ccc(Cl)cc1)n1c2ccc2c3ccccc3ccc21	97.1%
COc1ccc(CN2[C@H](C(=O)NCc3ccc(C(=O)NO)cc3)Cc3c([nH]c4ccccc34)[C@H]2C2CC2)cc1	51.6%
CNC(=O)c1cccc(N2CCc3c2ccc(NC(=O)Nc2ccc(N4CCN(C)CC4)c(C(F)(F)F)c2)c3F)c1	-87% (active)
O=C(CNc1nc(-c2ccccc2)cs1)Nc1cccc(Cl)c1	13.6%
COc1ccc2nc(Cl)c(-c3cc(-c4ccccc4)nc(=S)[nH]3)cc2c1	65.6%
CCCn1c(=O)c2[nH]c(-c3ccc(OCc4nc5ccccc5[nH]4)cc3)nc2n(CCC)c1=O	55.7%
O=C(c1ccc(Cl)cc1)C1[C@H](c2ccc(Br)cc2)[C@@H](c2ccccc2)NC12C(=O)Nc1ccc(Cl)cc12 (stereo not given in full)	-47.8% (active)
Cc1ccc(-c2nc(Nc3ccccc3C(=O)O)c3ccccc3n2)cc1	13.1%
CCN1CCN(c2ccc(NC(=O)Nc3ccc(-c4cc(C(=O)NC(C)C)c5ncccc5n4)cc3)cc2C(F)(F)F)CC1	-91.5% (active)
O=C(c1ccc(O)cc1)C1[C@H](c2ccc(Br)cc2)[C@@H](c2ccccc2)NC12C(=O)Nc1ccc(Br)cc12 (stereo not given in full)	6.1% (active)
O=c1oc2ccc(-c3ccc(F)cc3F)cc2c(=O)n1-c1ccc(F)c(Cl)c1	-9.05% (active)
C#CCNC(=O)[C@]12CCC(C)(C)C[C@H]1C1=CC[C@@H]3[C@@](C)(CCC#N)[C@H](C(=C)C)CC[C@@]3(C)[C@]1(C)CC2	57.8%
C=C1CCC2C3(C)COC(c4c(F)cccc4F)OC3CCC2(C)C1CC(O)C1=CCOC1=O (stereo not given)	85.7%
CN1CCc2c(sc3ncnc(N/N=C/c4cn(-c5ccccc5)nc4-c4ccc(Br)cc4)c23)C1	20.5%

SMILES	growth
COc1cccc(/C=N/NC(=O)c2ccc3nc(-c4ccc(Cl)cc4)[nH]c3c2)c1O	-53.8% (active)
COc1ccc2[nH]c(O)c(N=NC(=O)COc3ccc(NC(=O)Nc4ccc(Cl)cc4)cc3)c2c1	84.8%
N#Cc1ccc(NC(=O)CSc2ccc(-c3ccc(Br)cc3)nn2)cc1	72.4%
COc1ccc(N(C)c2cc(C#N)nc3ccccc23)cc1/C=C/C(=O)NO	-54.6% (active)
CN(C)c1ccc(/C=C/C(=O)c2ccc(NC(=O)CN3C(=O)NC(C)(c4ccccc4)C3=O)cc2)cc1 (stereo not given)	66.4%
O=c1[nH][nH]c(Nc2ccccc2)c1N=Nc1ccc(F)cc1	72.1%
CN(CCO)c1oc(-c2ccccc2)nc1[P+](c1ccccc1)(c1ccccc1)c1ccccc1	18.1%
O=C(CSc1nnc(-c2c[nH]c3ccccc23)n1-c1ccccc1)c1ccc(Br)cc1	10.8%
Cc1ccc(NC(=O)NCn2c(=O)[nH]c3ccccc3c2=O)cc1	87.6%
Brc1ccc(/C=N/Nc2ncnc3sc4c(c23)CCN(Cc2ccccc2)C4)cc1	94.2%
Cc1noc2c(Cc3ccccc3)nn(CC(=O)N/N=C/c3ccc(Br)cc3)c(=O)c12	65.8%
COc1ccc2[nH]cc(/C=N/Nc3cccc(Cl)n3)c2c1	44.2%
CN1C(=O)N(C)C2SC(N/N=C/c3ccccc3)=NC21 (stereo not given)	90.7%
COc1ccc(/C(CSc2nnc(-c3c[nH]c4ccccc34)n2-c2ccccc2)=N/O)cc1	15.1%
Cc1ccc(-c2cc(-c3cc4ccccc4nc3Cl)[nH]c(=O)n2)cc1	27.4%
NC1=NC(c2ccccc2Cl)N=C(Nc2nn[nH]n2)N1 (stereo not given)	96.2%
CC1=N/C(=C\c2ccc(N(C)C)cc2)C(=O)N1CCc1ccc(S(N)(=O)=O)cc1	95.2%
Cc1cc(C)nc(/N=C(\N)Nc2ccc(S(=O)(=O)Nc3nc(C)cc(C)n3)cc2)n1	104%
O=C1Nc2cc(-c3ccc(NC(=O)c4cccc([N+](=O)[O-])c4)cc3)ccc2/C1=C/c1ccc[nH]1	66.5%
CC(=O)Nc1nc(-c2ccc(N3CCN(C)CC3)c(NS(=O)(=O)c3cccc4c(N(C)C)cccc34)c2)cs1	69.9%
